Compound activity deposited in PubChem BioAssay by The Scripps Research Institute Molecular Screening Center.
TCR-CD3 inh: inhibitors of human TCR-CD3 interaction, primary screen, biochemical, fluorescence, TAMRA-labeled TCR probe. T-cell receptor (TCR). AID 651800, 2012. inhibition, % at 9.4 µM. 0.37% of 360,000 active; in the data active = inhibition above about 19%;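 also: recombinant mutant TCR 2C K166C tagged with TAMRA read by polarization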
PRMT1 FP inh: PRMT1 methyltransferase inhibitors, primary screen, biochemical, fluorescence polarization; AID 652257, 2013; 1.3% of 370,000 active; Protein arginine N-methyltransferase 1 (Homo sapiens), Q99873; recombinant PRMT1, activity-based probe fluorescence polarization; inhibition, % at 2.79 µM;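 active = inhibition above about 21% made by adding two undisclosed values, limit read from the data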
SIAE primary: human SIAE inhibitors, primary screen, biochemical, fluorescence polarization, FP-Rh probe, 1536-well HTS; Sialate O-acetylesterase (Homo sapiens), Q9HAT2; SIAE FP-Rh probe binding; inhibition, % at 9.66 µM; 0.69% of 370,000 active; AID 1053197, 2014;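 active = inhibition above a cutoff: mean of compounds within the control limits plus 3 SD of those, cut at about 17% in these data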
PME-1 primary: PME-1 inhibitors via competitive probe labeling, primary screen, biochemical, fluorescence polarization, FP-Rh probe, HTS | Protein phosphatase methylesterase 1 (Homo sapiens), Q9Y570 | recombinant PME-1 | inhibition, % at 5.9 µM | 0.53% of 320,000 active | AID 2130, 2009;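 active = inhibition above the campaign mean of all compounds plus 3 SD, cut at about 26% in these data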;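 also: competitive labeling of PME-1 active site by serine hydrolase directed probe; inhibitors block probe labeling so polarization falls and inhibition rises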
Target sequence (Q9Y570 whole entry, looked up): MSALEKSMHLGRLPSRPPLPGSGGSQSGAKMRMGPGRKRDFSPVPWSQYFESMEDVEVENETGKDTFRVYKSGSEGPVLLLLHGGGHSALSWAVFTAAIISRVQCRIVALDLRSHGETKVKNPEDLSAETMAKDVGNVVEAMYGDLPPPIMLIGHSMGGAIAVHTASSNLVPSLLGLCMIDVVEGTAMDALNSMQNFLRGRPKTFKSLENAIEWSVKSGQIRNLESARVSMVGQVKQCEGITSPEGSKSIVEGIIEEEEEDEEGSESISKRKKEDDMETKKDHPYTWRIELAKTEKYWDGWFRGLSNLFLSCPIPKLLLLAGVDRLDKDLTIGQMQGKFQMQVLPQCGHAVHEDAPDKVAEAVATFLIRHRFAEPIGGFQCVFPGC
PAD4 FP inh: human PAD4 inhibitors, primary screen, biochemical, fluorescence polarization, 1536-well format; Protein-arginine deiminase type-4 (Homo sapiens), Q9UM07; recombinant PAD4, RCA probe fluorescence polarization; inhibition, % at 6.36 µM; 0.41% of 330,000 active; AID 485272, 2010;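 active = percent inhibition above a cutoff equal to the mean of all tested compounds plus 3 SD, cut at about 15% in these data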
Fam108B counter: mouse Fam108B serine hydrolase inhibitors, primary screen, counter-screen for RBBP9 inhibitor project, biochemical, fluorescence polarization. recombinant Fam108B, FP-Rh probe fluorescence polarization. inhibition, % at 9.51 µM. 0.33% of 300,000 active;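 active = inhibition above the screen mean inhibition plus 3 SD, computed separately per campaign, cut at about 18% in these data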;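 also: inhibitors lower polarization as less probe binds the enzyme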
PRMT1 inh conf: PRMT1 methyltransferase inhibitors, confirmation, biochemical, fluorescence polarization, triplicate | recombinant His-PRMT1, activity-based probe fluorescence polarization | shares compounds with PRMT1 FP inh | AID 687036, 2013 | inhibition, % at 2.79 µM | 42% of 3,300 active;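 active = mean inhibition across replicates above the hit cutoff derived for the earlier primary screen, cut at about 22% in these data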
Hits are given with their value; 0 = inactive; - = not tested or not shown. A selection: hits, their analogues and other compounds. The true share with any hit is near 2.6%.

SMILES | TCR-CD3 inh | PRMT1 FP inh | SIAE primary | PME-1 primary | PAD4 FP inh | Fam108B counter | PRMT1 inh conf
O=C(O)C1CC(=O)N(Cc2ccc3c(c2)OCO3)C1 (centres undefined) | - | - | - | 0 | 0 | 0 | -
COc1ccccc1NS(=O)(=O)c1cc(NC(=O)C2CCC2)ccc1N1CCCCC1 | 0 | 36 | 0 | 0 | 0 | 0 | 0
CCOc1ccc(CN2CCNC(=O)C2CC(=O)NCCc2ccccn2)cc1 (centres undefined) | 0 | 0 | 0 | 0 | 0 | 0 | -
O=C1C2C3C=CC(O3)C2C(=O)N1Cc1ccncc1 (centres undefined) | 0 | 42.8 | 0 | - | - | - | 0
CCN1C(=O)CC(N2CCC(C(=O)OC)CC2)C1=O (centres undefined) | 0 | 0 | 0 | 0 | 0 | 0 | -
CCNc1nc(NCC)n2c(SCC(=O)Nc3ccc(Br)cc3F)nnc2n1 | 0 | 37.4 | 0 | 0 | 0 | 0 | 0
O=C(CCCCn1cnc2c(=S)nc[nH]c21)Nc1ccc(C(=O)O)cc1 | 0 | 30.3 | 0 | - | - | - | 0
CCOC(=O)C1=C(CSc2nc3c(cc2C#N)CCC3)OC(N)=C(C#N)C1c1ccccc1 (centres undefined) | 0 | 46 | 0 | 0 | 0 | 0 | 0
CCOC(=O)Nc1ccc(NCc2ccc(F)cc2)nc1N | 0 | 64 | 0 | 0 | 0 | 0 | 0
Cc1cccc2cc3c(N)c(C(=O)N4CCOCC4)sc3nc12 | 0 | 36 | 0 | 0 | 0 | 0 | 0
Nc1c(C(=O)NC2CCCC2)sc2nc(-c3cccs3)ccc12 | 0 | 53.4 | 0 | 0 | 0 | 0 | 0
C[C@H]1[C@H](NC(=O)c2ccc(C(C)(C)C)cc2)CC[C@@]23CCCN2C(=O)CCC[C@@H]13 | - | 0 | 0 | - | - | - | -
COc1cccc(NC(=O)C2CCCN2C(=O)NCc2ccccc2OC)c1 (centres undefined) | - | 0 | 0 | - | - | - | -
O=C(CSc1oc(-c2ccco2)nc1S(=O)(=O)c1ccc(F)cc1)NCC1CCCO1 (centres undefined) | 0 | 45 | 0 | 0 | 0 | 0 | 0
O=c1sc(/C=N/Nc2ccccc2)c(Cl)n1Cc1ccccc1 | 0 | 58.9 | 0 | 0 | 0 | 0 | 0
COCc1cccc(-c2csc(C(O)c3ccc(F)c(F)c3)n2)c1 (centres undefined) | 0 | 52 | 0 | - | - | - | 0
N#C/C(=C/c1ccc(N2CCCCC2)o1)C(=O)Nc1ccc(Cl)cc1 | 0 | 0 | 0 | 0 | 0 | 0 | -
O=C(O)c1ccccc1NS(=O)(=O)c1cccc(C(F)(F)F)c1 | 0 | 0 | 0 | 0 | 0 | 0 | -
COC(=O)[C@@]12CCCCC3=C1N(CCC3)C(=O)[C@H]2CC(=O)NCCCN1CCCC1=O | - | 0 | 0 | - | - | - | -
COC(=O)[C@]12C[C@H](CC(=O)NCc3cccc(C(F)(F)F)c3)C(=O)N(Cc3ccco3)C1=C[C@H](C(C)C)O[C@@H]2C1CC1 | - | 0 | 0 | - | - | - | -
CCOc1ccccc1N1C(=O)CC(Sc2n[nH]c(-c3ccccc3)n2)C1=O (centres undefined) | 0 | 73 | 0 | 0 | 0 | 0 | 78
COc1cc2ccccc2cc1C(=O)O | 0 | 0 | 0 | 0 | 0 | 0 | -
CCCC1=NN2C(=N)/C(=C\c3ccc(SCc4ccco4)o3)C(=O)N=C2S1 | - | - | - | 0 | 0 | 0 | -
CC(C)C[C@H](NC1(C(=O)NCCc2c[nH]c3ccccc23)CCN(C)CC1)C(=O)NCCCc1ccccc1 | - | 0 | 0 | - | - | - | -
COc1ccc(/C=C2\CC3(OC(=O)C4CCCCC4)CCCN2C3)cc1 (centres undefined) | - | 0 | 0 | - | - | - | -
SMILES | TCR-CD3 inh | PRMT1 FP inh | SIAE primary | PME-1 primary | PAD4 FP inh | Fam108B counter | PRMT1 inh conf
Cc1ccsc1/C=C1\Oc2cc(O)ccc2C1=O | 0 | 40 | 0 | - | - | - | 30
O=C(O)/C(=C/c1ccc(Cl)c([N+](=O)[O-])c1)c1ccc(S(=O)(=O)N2CCCCC2)s1 | 0 | 39 | 0 | - | - | - | 0
COC(=O)[C@]12C[C@H](CC(=O)NCCCCc3ccccc3)C(=O)N(CCC3=CCCCC3)C1=C[C@H](C(C)C)O[C@@H]2C1CC1 | - | 0 | 0 | - | - | - | -
CC(=O)Nc1ccc(SCC(=O)N(C)CC(=O)Nc2ccccc2Cl)cc1 | 0 | 57.9 | 0 | - | 0 | - | 60.7
COc1cccc(CN2CCNC(=O)C2CC(=O)NCc2cn3cccc(C)c3n2)c1OC (centres undefined) | 0 | 0 | 0 | 0 | 0 | 0 | -
CC(C)(C)c1ccc(O)c(O)c1 | 0 | 26 | 0 | 0 | 0 | - | 0
COc1cc(NC(=O)CSc2ncnc3sc4c(c23)CCCC4)c(C(=O)O)cc1OC | 0 | 32 | 0 | 0 | 0 | 0 | 0
C[C@@H]1C=C(C(=O)NCc2nc3ccccc3[nH]2)O[C@H](OCc2ccc(CO)cc2)C1 | 0 | 0 | 0 | 0 | 0 | 0 | -
O=C1NCCCCC1NC1CC(=O)N(c2ccccc2)C1=O (centres undefined) | 0 | 34.4 | 0 | 0 | 0 | 0 | 0
CN1/C(=C\C(=O)c2cccs2)Sc2ccccc21 | 0 | 42 | 0 | 0 | 0 | 0 | 0
Cc1cccn2c(=O)c3cc(C#N)c(=NC(=O)c4ccncc4)n(CCCOC(C)C)c3nc12 | 0 | 26 | 0 | 0 | 0 | 0 | 0
Cc1occc1C(=O)N/N=C/c1c(O)ccc2ccccc12 | 0 | 0 | 0 | 0 | 0 | 0 | -
COc1ccc(N2C(=O)CC(NCc3cccc(F)c3)C2=O)cc1 (centres undefined) | 0 | 54.8 | 0 | 0 | 0 | 0 | 0
Cc1cccc2cc(C(c3nnnn3Cc3ccccc3)N3CCCc4ccccc43)c(=O)[nH]c12 (centres undefined) | 0 | 26 | 0 | 0 | 0 | 0 | 0
Cc1ccc(C)c(NC(=O)C2CCCN2S(=O)(=O)c2cccc3cccnc23)c1 (centres undefined) | - | 0 | 0 | - | - | - | -
O=C(COC(=O)c1cc(-c2ccc(Cl)s2)nc2ccccc12)NCc1ccco1 | 0 | 30 | 0 | 0 | 0 | 0 | 0
O=C(N/N=C/c1ccc(O)c(O)c1)c1cccc(S(=O)(=O)N2CCCCC2)c1 | 0 | 0 | 0 | 0 | 0 | 0 | -
O=C(CC(Nc1ccccc1)C(=O)O)c1ccccc1 (centres undefined) | 0 | 0 | 0 | 0 | 0 | 0 | -
O=c1[nH]c(-c2ccccn2)nc2sc(-c3ccccc3)cc12 | 0 | 33 | 0 | - | - | - | 0
Nc1c(C(=O)N2CCOCC2)sc2nc(N3CCOCC3)c3c(c12)CCCC3 | 0 | 34 | 0 | 0 | 0 | 0 | 0
CS(=O)(=O)c1ccc2nc(NC(=O)c3ccccc3)sc2c1 | 0 | 0 | 0 | 0 | 0 | 0 | -
